The values below come from PubChem BioAssay.

The structures appear in SMILES notation. Activity calls are given as the source filed them.

Experiment [1] in a line: small molecules captured by biotinylated probe aFSTL3 – biochemical, small-molecule microarray, fluorescence 635/667, stem cell growth factor project, primary screen (AID 1064).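 Further: measures binding of the biotinylated anti-FSTL3 antibody to printed compounds.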 To be noted: higher = more signal.
Experiment [2] can be described thus: binders from COS7 lysate, DM2A8 probe, primary screen, torsin A project, cell lysate, small-molecule microarray, fluorescence 635/667 (AID 1065). To be noted: higher = more signal, COS7 lysate expressing mutant human TOR1A.
The nature of experiment [3]: small molecules captured by biotinylated probe aFGF2 – biochemical, small-molecule microarray, fluorescence 635/667, stem cell growth factor project, primary screen (AID 1067).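 Further: measures binding of biotinylated aFGF2 protein to printed compounds on slides; z-score merges feature fluorescence and signal-to-noise across triplicate slides.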 To be noted: higher = more signal.
A short description of experiment [4]: small molecules captured by biotinylated probe aFGF10 – biochemical, small-molecule microarray, fluorescence 635/667, stem cell growth factor project, primary screen (AID 1071).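 Further: score merges 667 nm spot intensity and signal to noise from triplicate slides.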 The settings on record: higher = more signal.
For experiment [5], the target named is Neurogenic locus notch homolog protein 2 (Homo sapiens) (UniProt Q04721). Nature of the experiment: small molecules binding Notch2 protein – biochemical, small-molecule microarray, 635 nm fluorescence, stem cell growth factors, primary screen (AID 1073). The settings on record: higher = more signal.
Chain of Neurogenic locus notch homolog protein 2 (Homo sapiens) (Q04721 whole entry, looked up, canonical isoform): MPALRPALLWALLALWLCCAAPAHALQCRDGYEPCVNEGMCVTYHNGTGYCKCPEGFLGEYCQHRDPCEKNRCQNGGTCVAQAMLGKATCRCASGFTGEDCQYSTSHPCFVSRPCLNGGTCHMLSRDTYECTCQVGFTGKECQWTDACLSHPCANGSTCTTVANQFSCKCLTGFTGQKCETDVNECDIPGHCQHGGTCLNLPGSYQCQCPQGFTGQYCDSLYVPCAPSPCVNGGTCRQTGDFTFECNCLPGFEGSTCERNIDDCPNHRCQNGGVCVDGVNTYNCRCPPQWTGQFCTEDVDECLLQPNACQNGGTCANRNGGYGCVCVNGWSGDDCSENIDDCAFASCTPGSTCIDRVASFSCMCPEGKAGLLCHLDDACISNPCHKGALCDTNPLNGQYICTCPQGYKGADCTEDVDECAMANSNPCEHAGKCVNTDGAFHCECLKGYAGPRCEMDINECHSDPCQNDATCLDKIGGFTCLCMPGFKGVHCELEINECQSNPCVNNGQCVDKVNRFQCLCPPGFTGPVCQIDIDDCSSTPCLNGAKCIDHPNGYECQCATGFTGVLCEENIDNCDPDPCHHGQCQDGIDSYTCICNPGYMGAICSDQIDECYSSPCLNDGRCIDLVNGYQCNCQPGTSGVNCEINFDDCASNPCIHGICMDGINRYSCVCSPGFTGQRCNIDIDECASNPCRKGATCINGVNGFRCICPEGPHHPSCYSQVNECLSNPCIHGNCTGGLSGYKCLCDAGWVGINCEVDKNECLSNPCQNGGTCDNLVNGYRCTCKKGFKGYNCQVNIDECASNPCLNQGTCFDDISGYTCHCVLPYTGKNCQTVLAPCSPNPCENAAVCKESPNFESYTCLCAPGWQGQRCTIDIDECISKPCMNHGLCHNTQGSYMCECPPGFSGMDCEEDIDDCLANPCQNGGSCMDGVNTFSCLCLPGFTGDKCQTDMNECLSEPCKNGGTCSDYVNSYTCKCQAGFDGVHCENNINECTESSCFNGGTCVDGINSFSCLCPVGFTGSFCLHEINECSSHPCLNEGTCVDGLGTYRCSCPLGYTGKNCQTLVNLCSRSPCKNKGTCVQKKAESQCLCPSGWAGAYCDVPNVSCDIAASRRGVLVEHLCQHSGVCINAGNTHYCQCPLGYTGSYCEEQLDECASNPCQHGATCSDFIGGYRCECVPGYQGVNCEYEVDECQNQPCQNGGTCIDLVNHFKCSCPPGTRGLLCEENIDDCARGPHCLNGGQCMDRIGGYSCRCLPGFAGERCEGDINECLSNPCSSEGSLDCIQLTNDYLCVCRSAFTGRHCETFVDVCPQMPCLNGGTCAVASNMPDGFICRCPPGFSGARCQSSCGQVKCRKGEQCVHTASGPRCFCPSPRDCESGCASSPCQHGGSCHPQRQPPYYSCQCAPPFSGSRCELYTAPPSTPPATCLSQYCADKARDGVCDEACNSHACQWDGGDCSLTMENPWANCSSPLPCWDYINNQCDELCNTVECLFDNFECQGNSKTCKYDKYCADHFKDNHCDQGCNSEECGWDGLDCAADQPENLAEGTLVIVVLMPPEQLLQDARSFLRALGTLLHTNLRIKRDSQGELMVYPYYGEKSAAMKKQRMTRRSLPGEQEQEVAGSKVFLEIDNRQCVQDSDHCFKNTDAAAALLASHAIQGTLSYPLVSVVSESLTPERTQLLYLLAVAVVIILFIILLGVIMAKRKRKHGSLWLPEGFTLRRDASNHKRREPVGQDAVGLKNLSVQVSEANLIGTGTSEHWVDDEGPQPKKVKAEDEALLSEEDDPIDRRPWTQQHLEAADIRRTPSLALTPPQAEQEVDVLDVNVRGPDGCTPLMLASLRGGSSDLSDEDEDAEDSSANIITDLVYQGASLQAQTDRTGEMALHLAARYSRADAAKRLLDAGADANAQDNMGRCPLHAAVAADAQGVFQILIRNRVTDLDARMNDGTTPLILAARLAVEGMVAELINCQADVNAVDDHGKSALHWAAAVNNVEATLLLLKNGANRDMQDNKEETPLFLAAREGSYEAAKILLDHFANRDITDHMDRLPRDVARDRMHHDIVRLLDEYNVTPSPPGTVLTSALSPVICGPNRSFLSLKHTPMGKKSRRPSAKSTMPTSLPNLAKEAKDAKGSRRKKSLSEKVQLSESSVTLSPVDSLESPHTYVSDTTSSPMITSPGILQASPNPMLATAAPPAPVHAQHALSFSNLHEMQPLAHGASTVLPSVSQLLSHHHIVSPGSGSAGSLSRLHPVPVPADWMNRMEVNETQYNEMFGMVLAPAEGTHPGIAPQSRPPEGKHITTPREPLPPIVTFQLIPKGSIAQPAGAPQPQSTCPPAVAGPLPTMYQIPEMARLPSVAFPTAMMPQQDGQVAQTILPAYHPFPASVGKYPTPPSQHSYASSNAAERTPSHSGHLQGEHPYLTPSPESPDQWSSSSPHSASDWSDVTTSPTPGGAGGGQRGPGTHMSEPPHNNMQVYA
The target of experiment [6] is Pro-neuregulin-1, membrane-bound isoform (Homo sapiens) (UniProt Q02297). Briefly: small molecules binding neuregulin-1 protein – biochemical, small-molecule microarray, fluorescence 635/667, psychiatric disease protein project, primary screen (AID 1075).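 Further: score combines 667 nm spot fluorescence with signal to noise.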 The settings on record: NRG1 binding, 635 nm fluorescence, higher = more signal.
Chain of Pro-neuregulin-1, membrane-bound isoform (Homo sapiens) (Q02297 whole entry, looked up, the tested form may be a part, canonical isoform): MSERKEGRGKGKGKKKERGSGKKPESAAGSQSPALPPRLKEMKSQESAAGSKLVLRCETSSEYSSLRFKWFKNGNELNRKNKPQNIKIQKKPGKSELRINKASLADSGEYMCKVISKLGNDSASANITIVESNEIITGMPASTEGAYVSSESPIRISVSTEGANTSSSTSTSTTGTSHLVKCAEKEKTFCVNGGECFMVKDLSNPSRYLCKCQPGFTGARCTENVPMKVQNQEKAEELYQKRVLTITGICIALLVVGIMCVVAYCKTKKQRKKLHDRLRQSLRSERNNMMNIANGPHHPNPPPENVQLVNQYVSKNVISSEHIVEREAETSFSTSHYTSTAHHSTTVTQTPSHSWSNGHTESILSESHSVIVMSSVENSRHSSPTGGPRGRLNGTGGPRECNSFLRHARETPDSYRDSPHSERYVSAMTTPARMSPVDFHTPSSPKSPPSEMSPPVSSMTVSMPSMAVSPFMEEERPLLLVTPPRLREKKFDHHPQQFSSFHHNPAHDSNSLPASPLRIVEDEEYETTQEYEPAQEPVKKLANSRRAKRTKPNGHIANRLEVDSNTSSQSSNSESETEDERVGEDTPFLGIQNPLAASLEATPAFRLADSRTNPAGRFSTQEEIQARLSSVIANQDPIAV
In experiment [7] the test system is Neuregulin-1 EGF-like domain. Nature of the experiment: small molecules binding NRG1 EGF domain – biochemical, small-molecule microarray, 635 nm fluorescence, primary screen (AID 1081).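 Further: binding of the protein to compounds printed on small-molecule microarray slides.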 To be noted: higher = more signal.
A short description of experiment [8]: FRG1 expression reporter modulators in myotubes – cell-based, C2C12 myotubes, firefly/Renilla luciferase, luminescence, FRG1 inhibition for FSHD, primary screen (AID 1084). To be noted: FRG1 promoter luciferase, higher = more signal, called active from +8 up or from −8 down.
Experiment [9] in a line: small molecules captured by biotinylated probe aFST – biochemical, small-molecule microarray, fluorescence 635/667, stem cell growth factor project, primary screen (AID 1086).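 Further: score merges 667 nm fluorescence with signal-to-noise of each printed compound spot.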 The settings on record: higher = more signal.
The nature of experiment [10]: binders of probe aHhip on microarray, primary screen, stem cell growth factor project, biochemical, small-molecule microarray, fluorescence 635/667 (AID 1087).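 Further: score merges spot fluorescence at 667nm with spot signal to noise ratio.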 The settings on record: higher = more signal.

In the case of `C=C(COC)C(=O)CC[C@H](OC(C)=O)c1ccccc1OCCO`, the composite z-score in experiment [1] was -0.0661; in experiment [2], 0.697; in experiment [3], -0.167; in experiment [4], 0.484; in experiment [5] it was -0.987; in experiment [6], -0.493. In addition, the composite z-score is 0.355 in experiment [7], -0.215 in experiment [9] and -0.0994 in experiment [10]. The z-score in experiment [8] is -0.0831 (inactive).
For the molecule `[N-]=[N+]=Nc1ccccc1C[C@@]1(C(=O)NCC(O)CO)N=C(c2ccc(OCCCO)cc2)O[C@@H]1c1ccccc1N=[N+]=[N-]` (stereo not given in full), the composite z-score in experiment [1] was -0.175; in [2], 0.045; in experiment [3], 0.285; in [4], 0.311; in experiment [5], 0.194; in experiment [6] it was 1.62. For the same molecule, the results for the composite z-score in experiment [7], in [9] and in experiment [10] were 0.848, 0.941 and -0.134, respectively. For the same molecule, the z-score in experiment [8] was -0.858 (inactive).
Turning to `N#Cc1ccc(NN2C(C(O)c3ccc(B(O)O)cc3)C=CC3CN(c4ccccc4)C(=O)C32)cc1` (stereo not given), the composite z-score in experiment [1] is 0.057; in experiment [2], 0.239; in experiment [3], -0.0893; in experiment [4], 0.0196; in experiment [5], 0.074; in experiment [6], 0.501. Also, the composite z-score was 1.07 in [7], -0.0118 in experiment [9] and -0.439 in experiment [10]. In [8], the z-score was 3.26 (inactive).
In the case of `Cc1ccc(S[C@]2(C(=O)NC(C)C)CC(=O)N(Cc3ccccc3)[C@@H]2c2ccc(CO)cc2)cc1`, the composite z-score in experiment [1] is 0.466; in experiment [2] it was -0.488; in [3], -0.0909; in experiment [4], -1; in experiment [5] it was -1.25; in experiment [6] it was 1.56. For the same molecule, the composite z-score is 0.57 in experiment [7], -0.604 in experiment [9] and 0.0373 in [10]. The z-score in experiment [8] was -2.62 (inactive).
On to `C=CCNC(=O)[C@H]1[C@@H]2C(=O)O[C@@H](c3ccccc3)[C@@H](c3ccccc3)N2[C@@H](c2ccc(OCCO)cc2)[C@]12C(=O)N(C(=O)OCCOC)c1ccc(C#CCNC(N)=O)cc12`, for which the composite z-score in experiment [1] was 0.141; in experiment [2], 0.275; in experiment [3], -0.399; in experiment [4] it was 0.474; in experiment [5], 1.41; in experiment [6] it was 0.491. The figures for the composite z-score in [7], in experiment [9] and in experiment [10] were 0.778, 0.942 and -0.246, respectively. Also, in experiment [8], the z-score was -0.988 (inactive).
As for `CCCCC=C[C@@H](NC(=O)C(C)(C)C)c1ccccc1`, the composite z-score in experiment [1] came to 0.0905; in experiment [2], 0.161; in experiment [3], 0.0775; in experiment [4], 0.57; in experiment [5], 1.5; in [6], 1.07. Also, the figures for the composite z-score in experiment [7], in experiment [9] and in experiment [10] were 0.357, 0.553 and 0.388, respectively. In addition, the z-score in experiment [8] is -0.751 (inactive).
With `C[N+](C)(C)CCCC[C@@H]1NC(=O)[C@H]2C[C@@H](C(=O)NCCCCCN)[C@@H](c3ccc(O)cc3)N2C1=O`, the composite z-score is 0.0912 in experiment [1]; 1.95 in experiment [2]; -0.0593 in experiment [3]; 0.873 in experiment [4]; 0.717 in [5]; 1.79 in [6]. The composite z-score in experiment [7] stood at 1.21; in experiment [9], 1.2; in [10] it was 0.0722. Besides, in [8], the z-score was -0.0231 (inactive).
`COc1ccc(CCNC(=O)[C@@]2(c3ccc([N+](=O)[O-])cc3)CC(=O)N(C3CCCCC3)[C@@H]2c2ccc(CO)cc2I)cc1`: the composite z-score is 0.897 in experiment [1]; 0.0603 in [2]; 0.0903 in experiment [3]; 0.33 in experiment [4]; 0.964 in [5]; 0.486 in [6]. Moreover, the composite z-score in experiment [7] was 0.827; in [9] it was -0.121; in experiment [10], 0.386. The z-score in experiment [8] was -1.64 (inactive).
As for `CS(=O)(=O)CCOC(=O)C1=CC(CCCO)=CC(C2CC2)N(Cc2sc3ccccc3c2Cl)C=C1C(=O)OCCS(C)(=O)=O` (stereo not given), the composite z-score in [1] is -0.143; in experiment [2], 0.0105; in [3], 0.0498; in experiment [4], 0.4; in [5], 1.36; in experiment [6], 1.92. Further, the composite z-score was 1.18 in experiment [7], 0.903 in experiment [9] and -0.134 in experiment [10]. Moreover, the z-score in [8] was -0.133 (inactive).
Take `CN(C)CCCC[C@@H]1NC(=O)[C@H]2C[C@@H](C(=O)NCCCCCCNC(=O)CS)[C@@H](c3cccc(OCCO)c3)N2C1=O`: the composite z-score in experiment [1] is 0.272; in experiment [2], 0.447; in experiment [3], -0.135; in experiment [4] it was -0.217; in experiment [5] it was -0.486; in [6] it was 0.891. In addition, the figures for the composite z-score in [7], in [9] and in [10] were 0.334, -0.346 and 0.411, respectively. Besides, the z-score in experiment [8] was 0.47 (inactive).
On to `COc1ccc(C(=O)Nc2ccc(CN3C(=O)[C@@]4(O[C@@H](CC(=O)N(CCO)Cc5ccccc5)[C@H]([Si](C)(C)c5ccc(OC)cc5)[C@H]4C)c4ccccc43)cc2)cc1`, for which the composite z-score in [1] was -0.0679; in experiment [2], 0.378; in [3] it was -0.135; in experiment [4], 0.086; in [5], -0.769; in experiment [6], 0.984. Further, the composite z-score in experiment [7] is 0.921; in experiment [9] it was -0.263; in [10], -0.0074. In experiment [8], the z-score is -2.13 (inactive).
Take `COc1ccc([Si](C)(C)[C@@H]2[C@@H](CC(=O)N3CCC[C@H]3CO)O[C@]3(C(=O)N(Cc4cccc(N5C(=O)c6cccc7cccc5c67)c4)c4ccccc43)[C@H]2C)cc1`: the composite z-score in experiment [1] is -0.401; in experiment [2], 0.342; in experiment [3], -0.0666; in experiment [4], 0.219; in [5], -0.321; in experiment [6], 1.22. The composite z-score was 1.06 in experiment [7], 0.019 in experiment [9] and -0.0618 in experiment [10]. Moreover, in experiment [8], the z-score was -1.01 (inactive).
On to `CC(C)(C)OC(=O)CC[C@]1(C(N)=O)N=C(c2ccc(OCCCO)cc2)O[C@H]1c1ccccc1N=[N+]=[N-]`, for which the composite z-score in experiment [1] is 0.365; in [2] it was -0.434; in [3], -0.0088; in [4] it was 0.396; in experiment [5], 0.9; in [6], 1.73. For the same molecule, the results for the composite z-score in [7], in experiment [9] and in experiment [10] were 1.48, 0.616 and 0.213, respectively. In addition, the z-score in experiment [8] was 6.25 (inactive).
